# Substitutions are numbered along the chain they refer to. The full ranking holds about 24,000 sequences; the median of “enrichment r” is about 0.99, and the highest 2% start at about 3.7. The sample holds the highest values, similar sequences and a random draw of the others, so the mix is not that of the screen.
# T1: UNK ZnF1-3 (human, UniProt Q9C0B0 31-174)
# T1 sequence: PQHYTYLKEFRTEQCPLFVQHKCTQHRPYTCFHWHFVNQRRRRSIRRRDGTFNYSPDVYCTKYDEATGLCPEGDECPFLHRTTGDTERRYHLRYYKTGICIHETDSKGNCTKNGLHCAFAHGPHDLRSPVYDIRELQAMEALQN
# B1: chr2:232320318:232320319:-_ENSG00000115053_ENST00000322723|hu_hu|hu_hu_hu_mus_True|28_78 (ssRNA)
# RNA: GGGAGUUCUACAGUCCGACGAUCACUAUUAAAGUCUACAAAACCAAACCCUUUGGAGGACCCAGUUUCCCGAUCAGUGACUAUUCUUGCACGAACAGAGCCCUCAAAUGACUCCUUUAAGGUCUCUUCAGUGGUAUCCUCAGACAACAGAGGAUUGAGCAUCA
# B2: chr13:100518589:100518590:+_ENSG00000125246_ENST00000339105|hu_hu|FALSE|FALSE (ssRNA)
# RNA: GGGAGUUCUACAGUCCGACGAUCUUCUCGUGACUGUCUAAGCAGCCCAGCUCCAUCUCGAAAGUCAAUGUACACCAGAUCUAUGGCUUGGAGACCAAAGGCUUUCGCUAUGACAACAAUCUUUUGCCGGGCGUAGAGAAUAUCCAACAGAGGAUUGAGCAUCA
# B3: chr17:60770872:60770873:+_ENSG00000011028_ENST00000303375|hu_hu|hu_hu_hu_mus_True|58_88 (ssRNA)
# RNA: GGGAGUUCUACAGUCCGACGAUCUCUUUAAAAAAAAAAAAAAAAAGUUUAAAAACAAUAGCACAUUUCGAGAAUCAUCAACUACAGUAGAGGGUCCGCUUUGAGUUUUUGUUCACAUCGUCCUGCACUGGGACACGGGGACUGCAACAGAGGAUUGAGCAUCA
# B4: chr17:60770872:60770873:+_ENSG00000011028_ENST00000303375|hu_hu|hu_hu_hu_mus_True|58_58 (ssRNA)
# RNA: B3 RNA with U47A, U48C, U49A, A52C, C55U
# B5: chr17:60770872:60770873:+_ENSG00000011028_ENST00000303375|hu_hu|hu_hu_hu_mus_True|1_58 (ssRNA)
# RNA: GGGAGUUCUACAGUCCGACGAUCUCUUUAAAAAAAAAAAAAAAAAGACAAACAAUAAUAGCACAUUUCGAGAAUCAUCAACUACAGUAGAGGGUCCGCUUUGAGUUUUUGUUCACAUCGUCCUGCACUGGGACACGACCAGGACAACAGAGGAUUGAGCAUCA
# B6: chr22:38882006:38882007:-_ENSG00000100201_ENST00000396821|hu_hu|FALSE|FALSE (ssRNA)
# RNA: GGGAGUUCUACAGUCCGACGAUCAGGAGGAGGAGGGGGAGGAGGAGGAGGGUAUUGGUAGGCAGUCUGCCCCAUGUAACCUAUCAUAUUGGUAGCUCCCGGAGGCUGUGCAAACUGUUGUGACAUCAGUGGCUGUGGCUGCUGCAACAGAGGAUUGAGCAUCA
# B7: chr10:28872372:28872373:+_ENSG00000095787_ENST00000354911|hu_mus|FALSE|FALSE (ssRNA)
# RNA: GGGAGUUCUACAGUCCGACGAUCUGCAUCUGAAGUUUUGCUUGGAUUAUUGCUUGGAUUAGAAGAAUGUGAAUUUGAACUAUGAAGUGCACUGUGGUUGUGUGAGUUUUCUUGUGGAGAGUAACUGGUCCCACCGUCCCUUUCCAACAGAGGAUUGAGCAUCA
# B8: chr19:8913615:8913616:-_ENSMUSG00000071658_ENSMUST00000096259|mus_hu|mus_mus_mus_hu_False|18_108 (ssRNA)
# RNA: GGGAGUUCUACAGUCCGACGAUCAGGGGGGCACCAACUUCUGCCUGAAAUGGGUGCCCCACCCAGUAGGGAGUUGCAGCUGAAAGUAUCUGAUGCAGAAGCAGUGACUAUACGAAAGGUCACUAGAGGGGAGGGCCAGGCCAGCAACAGAGGAUUGAGCAUCA
# B9: 49433355_49433581_8031_CDS_ENSG00000167548_ENST00000301067|human|control|control (ssRNA)
# RNA: GGGAGUUCUACAGUCCGACGAUCGCGCUGGAUCUGCUGCCGAAUCAGCAGCUCUCGUAGUCGCUGGCGCUGCCGUUGCUUCUCCAGCUCUGUUUGGCUAAGGCCGGACAUGCCUGGGUCCUGGGUACCUGGGAGUUCAGCUGUCAACAGAGGAUUGAGCAUCA
# B10: chr15:11317090:11317091:-_ENSMUSG00000022241_ENSMUST00000022849|mus_mus|FALSE|FALSE (ssRNA)
# RNA: GGGAGUUCUACAGUCCGACGAUCUUCUGUGAGGAUGGCAAUCAUUCUUUCCACCGACCCCAGGAUGGCUCUGUGAACAAUCACUGGCCUUUUCUUAUCAUCGCCAUCGUGGCUGACGUAAGUAAGGUUAAACCUGAUGGGCAACAACAGAGGAUUGAGCAUCA
# B11: chr4:87735950:87735951:+_ENSG00000163629_ENST00000511467|hu_hu|motif|central (ssRNA)
# RNA: GGGAGUUCUACAGUCCGACGAUCCUCACCAUGUCCUUGUAACAAUGUCUGCUAUCAUCAAAUGCUGCCUUUAAUCAUCCCGGAGAUCUGCAUUGUUUGGUUAGUGUUAAAAUUUUGUAAAUAAUUAUCAUAGGUUAAAGUAGCCAACAGAGGAUUGAGCAUCA
# B12: chr20:57609950:57609951:-_ENSG00000101166_ENST00000355937|hu_mus|FALSE|FALSE (ssRNA)
# RNA: GGGAGUUCUACAGUCCGACGAUCGAUCUUUUGUUUAGAUCAAAAGUCACAGCCUUACCCCACCUCAUUAAAAAAAAAGAUCUACCUAAAAUAAUUGUGUCUUUUAAAUAACAAAUAAUAUGAUGCCAGCUUGAGAGUCCUGGACAACAGAGGAUUGAGCAUCA
# B13: chr4:87735950:87735951:+_ENSG00000163629_ENST00000511467|hu_hu|FALSE|FALSE (ssRNA)
# RNA: B11 RNA with G81U, G82A
# B14: chr7:66561770:66561771:+_ENSMUSG00000025326_ENSMUST00000107537|mus_mus|motif|central (ssRNA)
# RNA: GGGAGUUCUACAGUCCGACGAUCUUAGCAUUACAGUAAAUAAGAGCUCUGUCUCAACUACUACAAGAAAGAAAAUAAUCCGGAGACAUCCUUUUCCCCUUCCAAUGAUUUGAAAGCUACCAUUAUCCCCUGCCAAUUAAAAUCCAACAGAGGAUUGAGCAUCA
# B15: 133533018_133533138_1595_3pUTR_ENSG00000113575_ENST00000481195|human|control|control (ssRNA)
# RNA: GGGAGUUCUACAGUCCGACGAUCUAGAAGGGAGGCCUUGGUAAUUAUUUUUAAAAAUGUUCAUUAAGCUCCAAUGAUUGUUUGCUGCUAUCCUUAUCUACAGUCAUGCUGAGUAAAGCUAUAGCUAAAUGGAAGUUAAAUUGUCAACAGAGGAUUGAGCAUCA
# B16: chr19:60011576:60011577:-_ENSMUSG00000040022_ENSMUST00000171986|mus_hu|FALSE|FALSE (ssRNA)
# RNA: GGGAGUUCUACAGUCCGACGAUCUUUUGCUGUAAAUGGAUUGGUUGACUCAUAAUCAAAAUAGUCCUGGCGAUUUUCACUAAAUGCAUUAGGUGAUUUCAAGUCACAAGGGCUAUCAGAUCCCCCAUUGUUAAGUUUAUCAGACAACAGAGGAUUGAGCAUCA
# B17: chr7:106631192:106631193:-_ENSMUSG00000030744_ENSMUST00000032998|mus_mus|motif|central (ssRNA)
# RNA: GGGAGUUCUACAGUCCGACGAUCCUUCAGCCAGCUCCCGAGUGAGAAAUUCAUUCAGCUCAGCUUUGAAGAUGCCAUCAGCGGCAAACUUCCUCUUCUUGGAAAUCUGCACCGCCAUCUUGCAGCCGCGCGCCGCUGAAAGGACAACAGAGGAUUGAGCAUCA
# B18: chr7:72463354:72463355:-_ENSMUSG00000030516_ENSMUST00000102592|mus_hu|FALSE|FALSE (ssRNA)
# RNA: GGGAGUUCUACAGUCCGACGAUCUAACUUCCUGGCACUUUUCCGAGAUUCUGGACAUAACCUCAUUCUCAUUGUUUUUACUCCUUGCUUAGAAUCAGGGUUAAGAAAUACAACAAUUGGAUACCACUGGGCAUAGUUAAGACGCAACAGAGGAUUGAGCAUCA
# B19: chr17:56552419:56552420:-_ENSMUSG00000013236_ENSMUST00000086828|mus_mus|mus_mus_mus_hu_False|68_78 (ssRNA)
# RNA: GGGAGUUCUACAGUCCGACGAUCAAAAAAUACACUAUUUAAAAAAAAUGAAAUGUCAGAAAAAGAAAAAAAAUAUAGAGUUUUAAAAGAAAGCUGGAUUCUGGUCCCAGCCCAGUGUCCCCAGGCUGCAGAGCGGGGAGGAGCCAACAGAGGAUUGAGCAUCA
# B20: 22200820_22267049_921_CDS_ENSMUSG00000039197_ENSMUST00000045376|mouse|control|control (ssRNA)
# RNA: GGGAGUUCUACAGUCCGACGAUCUUGAGACAGAAAGCCUCCAACAAAUGCAUCUCCAGCUCCAUUGGUGUCAAUGAUCUCUUCCUGGUUUUGAUCCAAGACAGGAAAAGCAGUGACAUCAUUCUCUGCAGCCACUAUGGUGUCCAACAGAGGAUUGAGCAUCA
# B21: chr17:56552419:56552420:-_ENSMUSG00000013236_ENSMUST00000086828|mus_mus|mus_mus_mus_hu_False|68_98 (ssRNA)
# RNA: B19 RNA with U38A, U39A, G58C, A59G, A60G, A61G, A63U, G64A, A65C
# B22: chr17:56552419:56552420:-_ENSMUSG00000013236_ENSMUST00000086828|mus_mus|mus_mus_mus_hu_False|8_68 (ssRNA)
# RNA: GGGAGUUCUACAGUCCGACGAUCAAAAAAUACACUAUUUAAAAAAAAUGAAAUGUCACGGGAUACAAAAAAAUAUAGAGUUUUAAAAGAAAGCUGGAUUCUGGUCCCAGCCCAGUGUCCCCAGGCUGAGUGCGGAAGAGGAGCCAACAGAGGAUUGAGCAUCA
# B23: chr17:56552419:56552420:-_ENSMUSG00000013236_ENSMUST00000086828|mus_mus|mus_mus_mus_hu_False|38_68 (ssRNA)
# RNA: GGGAGUUCUACAGUCCGACGAUCAAAAAAUACACUAUUUAAAAAAAAUGAAAUGUCACGGGAUACAAAAAAAUAUAGAGUUUUAAAAGAAAGCUGGAAAAAAAAUGCAGCCCAGUGUCCCCAGGCUGCAGAGCGGGGAGGAGCCAACAGAGGAUUGAGCAUCA
# Target: T1, UNK ZnF1-3
# Experiment: nsRBNS (natural sequence RNA bind-n-seq); RBNS binding buffer (assumed for nsRBNS): 25 mM Tris pH 7.5, 150 mM KCl, 3 mM MgCl2, 0.01% Triton X-100, 500 ug/ml BSA, 20 U/ml SUPERase-In, 4 C; UNK is unkempt and MSI1 is Musashi-1; names of the RNAs are library labels; protein concentration not given here; high values mean tight binding
row,Binder,binding signal
1,B1,0.596 enrichment R
2,B2,0.61 enrichment R
3,B3,4.59 enrichment R
4,B4,4.08 enrichment R
5,B5,3.08 enrichment R
6,B6,1.56 enrichment R
7,B7,1.04 enrichment R
8,B8,0.986 enrichment R
9,B9,0.484 enrichment R
10,B10,1.43 enrichment R
11,B11,5.3 enrichment R
12,B12,2.8 enrichment R
13,B13,3.93 enrichment R
14,B14,1.63 enrichment R
15,B15,1.37 enrichment R
16,B16,0.505 enrichment R
17,B17,0.767 enrichment R
18,B18,1.13 enrichment R
19,B19,10.9 enrichment R
20,B20,0.736 enrichment R
21,B21,9.31 enrichment R
22,B22,6.22 enrichment R
23,B23,10.8 enrichment R

# Reference: publication PMC12136788
